{
  "source": "PubChem BioAssay",
  "key": {"[1]": {"test": "viability loss in pontine glioma line – cell-based, SU-DIPG-XVII, MIPE5.0, CellTiter-Glo, qHTS, dose response (AID 1347060; cut-off not given, nearly all actives have AC50 up to about 26 µM;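 further: cells exposed to compound for 48 hours before viability readout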)", "conditions": "CellTiter-Glo ATP luminescence"}, "[2]": {"test": "viability loss in pontine glioma line – cell-based, SU-DIPG-XIII, MIPE4.0, CellTiter-Glo, qHTS, dose response (AID 1347061; cut-off not given, nearly all actives have AC50 up to about 37 µM;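 further: cells exposed to compound for 48 hours before readout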)", "conditions": "CellTiter-Glo ATP luminescence"}, "[3]": {"test": "viability loss in pontine glioma line – cell-based, JHH-DIPG-1, MIPE4.0, CellTiter-Glo, qHTS, dose response (AID 1347062; cut-off not given, nearly all actives have AC50 up to about 27 µM;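 further: cells exposed to compound for two days before readout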)", "conditions": "JHH-DIPG-1 viability, CellTiter-Glo ATP luminescence"}, "[4]": {"test": "viability loss in pontine glioma line – cell-based, SU-DIPG-IV, MIPE4.0, CellTiter-Glo, qHTS, dose response (AID 1347063; cut-off not given, nearly all actives have AC50 up to about 30 µM;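 further: compound exposure lasted 48 hours before the viability readout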)", "conditions": "CellTiter-Glo ATP luminescence"}, "[5]": {"test": "viability loss in pontine glioma line – cell-based, SU-DIPG-XIII, MIPE5.0, CellTiter-Glo, qHTS, dose response (AID 1347064; cut-off not given, nearly all actives have AC50 up to about 23 µM;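 further: cells exposed to compound for 48 hours before the viability read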)", "conditions": "CellTiter-Glo ATP luminescence"}, "[6]": {"test": "viability loss in pontine glioma line – cell-based, SU-DIPG-XXV, MIPE5.0, CellTiter-Glo, qHTS, dose response (AID 1347065; cut-off not given, nearly all actives have AC50 up to about 26 µM;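 further: cells exposed to compound for 48 hours before ATP readout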)", "conditions": "CellTiter-Glo ATP luminescence"}, "[7]": {"test": "growth inhibition of DIPG cells – cell-based, MIPE4.0 library, CellTiter-Glo luminescence, qHTS (AID 1347066; cut-off not given, nearly all actives have AC50 up to about 30 µM;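 further: cells exposed to compound for 48 hours before readout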)", "conditions": "SU-DIPG-VI viability, CellTiter-Glo ATP luminescence"}, "[8]": {"test": "JHH-DIPG-1 glioma cell viability, MIPE5.0 library, CellTiter-Glo luminescence, qHTS (AID 1347067; cut-off not given, nearly all actives have AC50 up to about 26 µM;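 further: cells exposed to compound for 48 hours before readout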)", "conditions": "JHH-DIPG-1 glioma viability, CellTiter-Glo ATP luminescence"}, "[9]": {"test": "growth inhibition of DIPG cells – cell-based, MIPE5.0 library, qHTS (AID 1347068; cut-off not given, nearly all actives have IC50 up to about 30 µM;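 further: cells exposed to compound for 48 hours before viability readout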)", "conditions": "SU-DIPG-XXV viability"}, "[10]": {"test": "viability loss with induced miR-34 in A549 – imaging, A549 dox-inducible miR-34, nuclei and caspase counts, primary screen (AID 1347080;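 active means compounds whose cell count with miR-34 switched on is under 0.7 times the count with it off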)", "conditions": "A549 miR-34 inducible, Hoechst nuclei count, 48 h"}, "[11]": {"test": "MELAS cybrid and Rieske KO viability enhancers – cell-based, MELAS cybrids, Rieske KO mouse fibroblasts, CellTiter-Glo, primary screen (AID 1508586;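 active means mean z-score across replicates of 1.96 or higher in either the MELAS or the Rieske mutant cell line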;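 further: z relative to plate mean and SD of compound and empty wells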)", "conditions": "low glucose"}, "[12]": {"test": "drug combination growth inhibition, ovarian cancer – cell-based, oncology-focused library, rucaparib conditional, profiling panel (AID 1508598)", "conditions": "patient-derived ovarian cancer cells, CellTiter-Glo viability, 144 h, stronger effect = lower value"}},
  "note": "Results filed as inconclusive are left out. Activity calls are given as the source filed them.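 How the source made its calls, unless noted: active means normalized viability below 100% at a tested concentration; inactive means the rest.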",
  "data": [
    {"smiles": "COCCn1c2c([n+](Cc3cnccn3)c1C)C(=O)c1ccccc1C2=O", "values": [
      {"measurement": "AC50", "setting": "[1]", "value": "9.34 nM (active)"},
      {"measurement": "AC50", "setting": "[2]", "value": "66.2 nM (active)"},
      {"measurement": "AC50", "setting": "[3]", "value": "46.9 nM (active)"},
      {"measurement": "AC50", "setting": "[4]", "value": "14.8 nM (active)"},
      {"measurement": "AC50", "setting": "[5]", "value": "1.66 nM (active)"},
      {"measurement": "AC50", "setting": "[6]", "value": "26.3 nM (active)"},
      {"measurement": "AC50", "setting": "[7]", "value": "23.5 nM (active)"},
      {"measurement": "AC50", "setting": "[8]", "value": "105 nM (active)"},
      {"measurement": "IC50", "setting": "[9]", "value": "29.5 nM (active)"},
      {"measurement": "fold change", "setting": "[10]; stronger effect = lower value, cell number ratio, induced over uninduced", "value": "1.7 (inactive)"},
      {"measurement": "fold change", "setting": "[10]; measured here: relative caspase fold change +Dox/-Dox", "value": 0.996},
      {"measurement": "cell count", "setting": "[10]; measured here: total cells with miR-34 induction, stronger effect = lower value", "value": 936},
      {"measurement": "cell count", "setting": "[10]; measured here: total cells without miR-34 induction", "value": 551},
      {"measurement": "z-score", "setting": "[11]; MELAS cybrid survival, CellTiter-Glo 48 h, stronger effect = higher value", "value": "-0.74 (inactive)"},
      {"measurement": "z-score", "setting": "[11]; Rieske KO mouse fibroblast survival, CellTiter-Glo 72 h", "value": -2.86},
      {"measurement": "viability", "setting": "[12]; at 0.000305 µM, OCI-C5x cells, with rucaparib 10 µM, 100% = cells with rucaparib alone", "value": "92.6% (active)"},
      {"measurement": "viability", "setting": "[12]; at 0.000305 µM, OCI-C5x cells, without rucaparib", "value": "88.5% (active)"},
      {"measurement": "viability", "setting": "[12]; at 0.000305 µM, OCI-P5x cells, with rucaparib 20 µM, 100% = cells with rucaparib alone", "value": "116% (inactive)"},
      {"measurement": "viability", "setting": "[12]; at 0.000305 µM, OCI-P5x cells, without rucaparib", "value": "108% (inactive)"},
      {"measurement": "viability", "setting": "[12]; at 0.00122 µM, OCI-C5x cells, with rucaparib 10 µM, 100% = cells with rucaparib alone", "value": "88.5% (active)"},
      {"measurement": "viability", "setting": "[12]; at 0.00122 µM, OCI-C5x cells, without rucaparib", "value": "93.8% (active)"},
      {"measurement": "viability", "setting": "[12]; at 0.00122 µM, OCI-P5x cells, with rucaparib 20 µM, 100% = cells with rucaparib alone", "value": "128% (inactive)"},
      {"measurement": "viability", "setting": "[12]; at 0.00122 µM, OCI-P5x cells, without rucaparib", "value": "99.4% (active)"},
      {"measurement": "viability", "setting": "[12]; at 0.00488 µM, OCI-C5x cells, with rucaparib 10 µM, 100% = cells with rucaparib alone", "value": "90.5% (active)"},
      {"measurement": "viability", "setting": "[12]; at 0.00488 µM, OCI-C5x cells, without rucaparib", "value": "91.8% (active)"},
      {"measurement": "viability", "setting": "[12]; at 0.00488 µM, OCI-P5x cells, with rucaparib 20 µM, 100% = cells with rucaparib alone", "value": "114% (inactive)"},
      {"measurement": "viability", "setting": "[12]; at 0.00488 µM, OCI-P5x cells, without rucaparib", "value": "49.6% (active)"},
      {"measurement": "viability", "setting": "[12]; at 0.0195 µM, OCI-C5x cells, with rucaparib 10 µM, 100% = cells with rucaparib alone", "value": "83% (active)"},
      {"measurement": "viability", "setting": "[12]; at 0.0195 µM, OCI-C5x cells, without rucaparib", "value": "14.6% (active)"},
      {"measurement": "viability", "setting": "[12]; at 0.0195 µM, OCI-P5x cells, with rucaparib 20 µM, 100% = cells with rucaparib alone", "value": "61.5% (active)"},
      {"measurement": "viability", "setting": "[12]; at 0.0195 µM, OCI-P5x cells, without rucaparib", "value": "8.64% (active)"},
      {"measurement": "viability", "setting": "[12]; at 0.0781 µM, OCI-C5x cells, with rucaparib 10 µM, 100% = cells with rucaparib alone", "value": "11% (active)"},
      {"measurement": "viability", "setting": "[12]; at 0.0781 µM, OCI-C5x cells, without rucaparib", "value": "3.7% (active)"},
      {"measurement": "viability", "setting": "[12]; at 0.0781 µM, OCI-P5x cells, with rucaparib 20 µM, 100% = cells with rucaparib alone", "value": "18.6% (active)"},
      {"measurement": "viability", "setting": "[12]; at 0.0781 µM, OCI-P5x cells, without rucaparib", "value": "1.55% (active)"},
      {"measurement": "viability", "setting": "[12]; at 0.313 µM, OCI-C5x cells, with rucaparib 10 µM, 100% = cells with rucaparib alone", "value": "3.83% (active)"},
      {"measurement": "viability", "setting": "[12]; at 0.313 µM, OCI-C5x cells, without rucaparib", "value": "2.36% (active)"},
      {"measurement": "viability", "setting": "[12]; at 0.313 µM, OCI-P5x cells, with rucaparib 20 µM, 100% = cells with rucaparib alone", "value": "1.82% (active)"},
      {"measurement": "viability", "setting": "[12]; at 0.313 µM, OCI-P5x cells, without rucaparib", "value": "0.757% (active)"},
      {"measurement": "viability", "setting": "[12]; at 1.25 µM, OCI-C5x cells, with rucaparib 10 µM, 100% = cells with rucaparib alone", "value": "2.25% (active)"},
      {"measurement": "viability", "setting": "[12]; at 1.25 µM, OCI-C5x cells, without rucaparib", "value": "1.76% (active)"},
      {"measurement": "viability", "setting": "[12]; at 1.25 µM, OCI-P5x cells, with rucaparib 20 µM, 100% = cells with rucaparib alone", "value": "1.09% (active)"},
      {"measurement": "viability", "setting": "[12]; at 1.25 µM, OCI-P5x cells, without rucaparib", "value": "0.567% (active)"},
      {"measurement": "viability", "setting": "[12]; at 5 µM, OCI-C5x cells, with rucaparib 10 µM, 100% = cells with rucaparib alone", "value": "0.969% (active)"},
      {"measurement": "viability", "setting": "[12]; at 5 µM, OCI-C5x cells, without rucaparib", "value": "1.42% (active)"},
      {"measurement": "viability", "setting": "[12]; at 5 µM, OCI-P5x cells, with rucaparib 20 µM, 100% = cells with rucaparib alone", "value": "0.522% (active)"},
      {"measurement": "viability", "setting": "[12]; at 5 µM, OCI-P5x cells, without rucaparib", "value": "0.371% (active)"}
    ]}
  ]
}
